# Reference: PubChem BioAssay (NCI)
# This is part of a sample that, as a whole, favours compounds with a hit. Of some 83,000 tested, about 20% had one in any assay.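 Assay: single dose, 48 h. Readout: percent growth (0 = no net growth; negative = cell death). Active: <10.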 A number with no mark means an inactive call. Calls of active or inactive are those of the source.
# System: HOP-62 NSCLC
# Test: NCI-60 one-dose screen, 48 h (100 = growth as untreated, 0 = no growth, -100 = all killed)
# Conditions: 10 µM
row,SMILES,growth
1,Cc1cc(Cl)ccc1Nc1nc(C(F)(F)F)ccc1C(=O)N/N=C/c1c(Cl)cccc1Cl,-4.74% (active)
2,CN(C)CCC1(c2ccccc2)CCN(C)C1=O (centres undefined),96.9%
3,CCOC(=O)N/N=C/c1ccc(OC)c(OC)c1,112%
4,CC(C)(C)OC(=O)CC(S(=O)(=O)c1ccccc1)S(=O)(=O)c1ccccc1,103%
5,CN(C)c1ncnc2c1nnn2C1OC(CO)C(O)C1O (centres undefined),32.7%
6,Nc1cc(-c2ccc(Cl)cc2)nn1-c1nc2ccccc2nc1Cc1ccccc1,88.8%
7,Fc1ccc(C(c2ccc(F)cc2)C(Cl)Cl)cc1,115%
8,COc1ccc(/C=C2\CCCC3C2=Nc2ccccc2NC3c2ccc(OC)cc2)cc1 (centres undefined),128%
9,O=C(c1ccccc1)N(C(=O)c1ccccc1)N1CCCC1,104%
10,CCCCCCCCCCCC[n+]1c(C)cc(N)c2ccccc21,3.61% (active)
11,O=C(N/N=C/c1c(Cl)cccc1Cl)c1ccccc1Nc1cccc(C(F)(F)F)c1,111%
12,O=c1c(Br)ccc(Br)cc1Br,15.2%
13,Nc1nc(-c2ccc(Cl)cc2)cc(-c2cc3ccccc3oc2=O)n1,84.7%

# System: NCI-H460 lung
# Test: as above
# Conditions: 10 µM
row,SMILES,growth
1,O=c1cn[nH]c2ccc(Br)cc12,108%
2,O=[N+]([O-])c1ccc(/C(=C/c2ccccc2)[n+]2ccccc2)cc1,103%
3,COc1ccc(-c2nn(-c3cccc(Cl)c3)cc2-c2c(C#N)c(N)n(N)c(=O)c2C#N)cc1,72.2%
4,COc1ccc(-c2nn(-c3cccc(Cl)c3)cc2-c2c(C#N)c(=O)n3[nH]c(-c4ccc(C)cc4)nc3c2C#N)cc1,39.3%
5,Nc1ncc(-c2cnn(C3CCNCC3)c2)cc1-c1nc2ccccc2o1,-0.928% (active)
6,COC(=O)CC[C@@H](C)[C@H]1CC[C@H]2[C@@H]3CC[C@@H]4C[C@H](O)CC[C@]4(C)[C@H]3C[C@H](O)[C@]12C,110%
7,S=C1N(c2ccccc2)CN(C2CCCCC2)CN1c1ccccc1,105%
8,COC(=O)C1OC1c1cc([N+](=O)[O-])ccc1OC (centres undefined),109%
9,Cc1cc(NC(=O)c2ccc(C)c(Nc3nccc(-c4cccnc4)n3)c2)cc(-n2cnc(C)c2)c1,2.48% (active)
10,c1ccc(/C(=N\Nc2ccc3ccccc3n2)c2ccccn2)cc1,5.49% (active)
11,COc1cc2c(Nc3ccc(-c4ccc(N)cc4)cc3)ncnc2c(OC)c1OC,19.9%
12,COc1nc2c(c(=O)n1C)CN(c1ccccc1)C(=O)C(C)N2 (centres undefined),104%
13,Cc1cc(Cl)ccc1Nc1nc(C(F)(F)F)ccc1C(=O)N/N=C/c1c(Cl)cccc1Cl,1.31% (active)
14,CCOC(=O)N/N=C/c1ccc(OC)c(OC)c1,102%
15,COc1ccc(/C=C2\CCCC3C2=Nc2ccccc2NC3c2ccc(OC)cc2)cc1 (centres undefined),94.8%
16,O=C(c1ccccc1)N(C(=O)c1ccccc1)N1CCCC1,106%
17,Cc1cn(-c2cc(F)cc(NC(=O)c3ccc(C)c(Nc4nccc(-c5cccnc5)n4)c3)c2)cn1,20.1%
18,O=C1NC(=O)c2c(CCCSc3nc4ccccc4c(=O)n3CCc3ccccc3)cccc21,83.8%
19,Cc1cc(O)ccc1C1=NN(c2ccc(S(C)(=O)=O)cc2)C(=O)CC1,73.1%
20,N#Cc1c(-c2ccc(Cl)cc2)n(O)c2ccccc12,9.12% (active)
21,O=C(N/N=C/c1c(Cl)cccc1Cl)c1ccccc1Nc1cccc(C(F)(F)F)c1,88.6%
22,O=c1c(Br)ccc(Br)cc1Br,36.1%
23,N#CC1=CC2CN(Cc3ccccc3)C1C1C(=O)N(c3ccccc3)C(=O)C21 (centres undefined),101%
24,Nc1nc(-c2ccc(Cl)cc2)cc(-c2cc3ccccc3oc2=O)n1,101%
25,COc1ccc(C(=O)c2ccccc2CN2C(=O)c3ccccc3C2=O)cc1,105%
26,CCc1ccc(C2=NN(c3ccc(S(C)(=O)=O)cc3)C(=O)CC2)cc1,10.5%

# System: HOP-92 NSCLC
# Test: as above
# Conditions: 10 µM
row,SMILES,growth
1,COc1ccc(C(=O)N2C=Cc3ccccc3C2C#N)cc1 (centres undefined),102%
2,O=c1cn[nH]c2ccc(Br)cc12,123%
3,CCOc1ccccc1/C=N\N=C(\N)N/N=C/c1ccccc1OCC,46.5%
4,NC1=CC(=O)C(=O)c2cccnc21,149%
5,COc1ccc(-c2nn(-c3cccc(Cl)c3)cc2-c2c(C#N)c(N)n(N)c(=O)c2C#N)cc1,53.8%
6,COc1ccc(-c2nn(-c3cccc(Cl)c3)cc2-c2c(C#N)c(=O)n3[nH]c(-c4ccc(C)cc4)nc3c2C#N)cc1,59.2%
7,Cc1ccc(C(=O)C2C(=O)C3CCC2C3)cc1 (centres undefined),98%
8,COc1ccc(/C(=N\N)C(=O)c2ccccc2)cc1 (tested in a mixture with another compound),82.7%
9,COC(=O)c1c[nH]c2cc(OC(C)C)c(OC(C)C)cc2c1=O,80.5%
10,O[C@@H]1CO[C@H]2[C@@H]1OC[C@@H]2O,108%
11,CC(=O)Nc1ccc(S(=O)(=O)c2ccnc3cc(Cl)ccc23)cc1,99.8%
12,COC(=O)C1OC1c1cc([N+](=O)[O-])ccc1OC (centres undefined),106%
13,Cc1cc(NC(=O)c2ccc(C)c(Nc3nccc(-c4cccnc4)n3)c2)cc(-n2cnc(C)c2)c1,25.3%
14,CN(C)CCC1(c2ccccc2)CCN(C)C1=O (centres undefined),123%
15,CC(C)(C)OC(=O)CC(S(=O)(=O)c1ccccc1)S(=O)(=O)c1ccccc1,122%
16,CN(C)c1ncnc2c1nnn2C1OC(CO)C(O)C1O (centres undefined),19.6%
17,Fc1ccc(C(c2ccc(F)cc2)C(Cl)Cl)cc1,75.8%
18,CCCCCCCCCCCC[n+]1c(C)cc(N)c2ccccc21,-6.03% (active)
19,Cc1cn(-c2cc(F)cc(NC(=O)c3ccc(C)c(Nc4nccc(-c5cccnc5)n4)c3)c2)cn1,-22% (active)
20,O=C1NC(=O)c2c(CCCSc3nc4ccccc4c(=O)n3CCc3ccccc3)cccc21,94.5%
21,Cc1cc(O)ccc1C1=NN(c2ccc(S(C)(=O)=O)cc2)C(=O)CC1,92.8%
22,N#Cc1c(-c2ccc(Cl)cc2)n(O)c2ccccc12,-8.45% (active)
23,N#CC1=CC2CN(Cc3ccccc3)C1C1C(=O)N(c3ccccc3)C(=O)C21 (centres undefined),108%
24,COc1ccc(C(=O)c2ccccc2CN2C(=O)c3ccccc3C2=O)cc1,86.7%
25,CCc1ccc(C2=NN(c3ccc(S(C)(=O)=O)cc3)C(=O)CC2)cc1,68.6%
